The supplement of paper PMC6658780
Structures can show the parent of a compound that is named as a salt. ± gives the standard deviation of the averaged measurements.

What follows are compounds tested on Klebsiella pneumoniae KPC-119 (assay: percent growth inhibition of drug + antibiotic vs DMSO control; higher = more growth inhibition). Settings: antibiotic (0.125x MIC): meropenem; 20 µM.

Row | Compound | percent growth inhibition [%]
1 | Nc1nc(/C(=C/CC(=O)O)C(=O)N[C@@H]2C(=O)N3C(C(=O)O)=CCS[C@H]23)cs1 [Ceftibuten] | 94.5 ± 4.1
2 | CC1COc2c(N3CCN(C)CC3)c(F)cc3c(=O)c(C(=O)O)cn1c23 (configuration not stated) [Ofloxacin] | 99.92 ± 0.12
3 | NCC[C@H](O)C(=O)N[C@@H]1C[C@H](N)[C@@H](O[C@H]2O[C@H](CN)[C@@H](O)[C@H](O)[C@H]2O)[C@H](O)[C@H]1O[C@H]1O[C@H](CO)[C@@H](O)[C@H](N)[C@H]1O [Amikacin hydrate] | 99.71 ± 0.1
4 | CCCCC(CC)CNC(=N)NC(=N)NCCCCCCNC(=N)NC(=N)NCC(CC)CCCC (configuration not stated) [Alexidine dihydrochloride] | 100.04 ± 0.0019

What follows are compounds tested on Klebsiella pneumoniae NCTC-13439 in the same assay as above. Settings: antibiotic (0.125x MIC): ciprofloxacin; 7 µM.

Row | Compound | percent growth inhibition [%]
5 | CCN1CCN(c2cc3c(cc2F)c(=O)c(C(=O)O)cn3C2CC2)CC1 [Enrofloxacin] | 7.59 ± 7.8
6 | NC1CCN(c2c(F)cc3c(=O)c(C(=O)O)cn(C4CC4)c3c2Cl)C1 (configuration not stated) [Clinafloxacin] | 13.8 ± 8.5
7 | Cc1c(F)c(N2CCNC(C)C2)cc2c1c(=O)c(C(=O)O)cn2C1CC1 (configuration not stated) [Grepafloxacin] | 18.9 ± 3.6
8 | COc1c(N2CCNC(C)C2)c(F)cc2c(=O)c(C(=O)O)cn(C3CC3)c12 (configuration not stated) [Gatifloxacin] | 26.2 ± 8.2
9 | C#C[C@]1(OC(C)=O)CC[C@H]2[C@@H]3CCC4=CC(=NO)CC[C@@H]4[C@H]3CC[C@@]21CC (mixture of isomers) [Norgestimate] | -7.59 ± 3.1
10 | NC(=O)N/N=C/c1ccc([N+](=O)[O-])o1 [Nitrofural] | 10.1 ± 18
11 | Cc1nc2n(c(=O)c1CCN1CCC(c3noc4cc(F)ccc34)CC1)CCCC2 [Risperidone] | 15.5 ± 4.5
12 | N=C(NCCCCCCNC(=N)NC(=N)Nc1ccc(Cl)cc1)NC(=N)Nc1ccc(Cl)cc1 [Chlorhexidine] | 38.3 ± 1.2
13 | COc1c(N2C[C@@H]3CCCN[C@@H]3C2)c(F)cc2c(=O)c(C(=O)O)cn(C3CC3)c12 [Moxifloxacin] | 25.8 ± 7.3
14 | O=C(OCC(O)CO)c1ccccc1Nc1ccnc2cc(Cl)ccc12 (configuration not stated) [Glafenine hydrochloride] | 6.41 ± 16
15 | NC1CCN(c2nc3c(cc2F)c(=O)c(C(=O)O)cn3-c2ccc(F)cc2F)C1 (configuration not stated) [Tosufloxacin hydrochloride] | 88.1 ± 8.8
16 | CC(=O)CCCCn1c(=O)c2c(ncn2C)n(C)c1=O [Pentoxifylline] | 2.24 ± 1.5

Same assay, conditions: antibiotic (0.125x MIC): ciprofloxacin; 20 µM

Row | Compound | percent growth inhibition [%]
17 | CCN1CCN(c2cc3c(cc2F)c(=O)c(C(=O)O)cn3C2CC2)CC1 [Enrofloxacin] | 73.1 ± 13
18 | NC1CCN(c2c(F)cc3c(=O)c(C(=O)O)cn(C4CC4)c3c2Cl)C1 (configuration not stated) [Clinafloxacin] | 93.36 ± 0.75
19 | Cc1c(F)c(N2CCNC(C)C2)cc2c1c(=O)c(C(=O)O)cn2C1CC1 (configuration not stated) [Grepafloxacin] | 51.2 ± 18
20 | COc1c(N2CCNC(C)C2)c(F)cc2c(=O)c(C(=O)O)cn(C3CC3)c12 (configuration not stated) [Gatifloxacin] | 96.7 ± 1.2
21 | C#C[C@]1(OC(C)=O)CC[C@H]2[C@@H]3CCC4=CC(=NO)CC[C@@H]4[C@H]3CC[C@@]21CC (mixture of isomers) [Norgestimate] | 4.4 ± 13
22 | NC(=O)N/N=C/c1ccc([N+](=O)[O-])o1 [Nitrofural] | 16.3 ± 2.7
23 | Cc1nc2n(c(=O)c1CCN1CCC(c3noc4cc(F)ccc34)CC1)CCCC2 [Risperidone] | -11.1 ± 3
24 | N=C(NCCCCCCNC(=N)NC(=N)Nc1ccc(Cl)cc1)NC(=N)Nc1ccc(Cl)cc1 [Chlorhexidine] | 100.15 ± 0.021
25 | COc1c(N2C[C@@H]3CCCN[C@@H]3C2)c(F)cc2c(=O)c(C(=O)O)cn(C3CC3)c12 [Moxifloxacin] | 99.24 ± 0.54
26 | O=C(OCC(O)CO)c1ccccc1Nc1ccnc2cc(Cl)ccc12 (configuration not stated) [Glafenine hydrochloride] | 5.01 ± 4.3
27 | NC1CCN(c2nc3c(cc2F)c(=O)c(C(=O)O)cn3-c2ccc(F)cc2F)C1 (configuration not stated) [Tosufloxacin hydrochloride] | 99.03 ± 0.4
28 | CC(=O)CCCCn1c(=O)c2c(ncn2C)n(C)c1=O [Pentoxifylline] | 5.4 ± 5.5

Same assay, conditions: antibiotic (0.125x MIC): tigecycline; 7 µM

Row | Compound | percent growth inhibition [%]
29 | CCN1CCN(c2cc3c(cc2F)c(=O)c(C(=O)O)cn3C2CC2)CC1 [Enrofloxacin] | 7.12 ± 1.8
30 | NC1CCN(c2c(F)cc3c(=O)c(C(=O)O)cn(C4CC4)c3c2Cl)C1 (configuration not stated) [Clinafloxacin] | 14.4 ± 11
31 | Cc1c(F)c(N2CCNC(C)C2)cc2c1c(=O)c(C(=O)O)cn2C1CC1 (configuration not stated) [Grepafloxacin] | 7.09 ± 6.5
32 | COc1c(N2CCNC(C)C2)c(F)cc2c(=O)c(C(=O)O)cn(C3CC3)c12 (configuration not stated) [Gatifloxacin] | 17.5 ± 19
33 | C[C@H](N)[C@H](O)c1cccc(O)c1 [Metaraminol bitartrate] | 8.48 ± 9.5
34 | COc1c(N2C[C@@H]3CCCN[C@@H]3C2)c(F)cc2c(=O)c(C(=O)O)cn(C3CC3)c12 [Moxifloxacin] | 14.4 ± 14
35 | CC(=O)CCCCn1c(=O)c2c(ncn2C)n(C)c1=O [Pentoxifylline] | 1.34 ± 3.2

Same assay, conditions: antibiotic (0.125x MIC): tigecycline; 20 µM

Row | Compound | percent growth inhibition [%]
36 | CCN1CCN(c2cc3c(cc2F)c(=O)c(C(=O)O)cn3C2CC2)CC1 [Enrofloxacin] | 69.6 ± 9.7
37 | NC1CCN(c2c(F)cc3c(=O)c(C(=O)O)cn(C4CC4)c3c2Cl)C1 (configuration not stated) [Clinafloxacin] | 96.8 ± 4.4
38 | COc1ccc(OC)c(C(O)CNC(=O)CN)c1 (configuration not stated) [Midodrine hydrochloride] | -2.55 ± 3.2
39 | C[C@H](N)[C@H](O)c1cccc(O)c1 [Metaraminol bitartrate] | -12.7 ± 7
40 | N=C(NCCCCCCNC(=N)NC(=N)Nc1ccc(Cl)cc1)NC(=N)Nc1ccc(Cl)cc1 [Chlorhexidine] | 100.14 ± 0.079
41 | COc1c(N2C[C@@H]3CCCN[C@@H]3C2)c(F)cc2c(=O)c(C(=O)O)cn(C3CC3)c12 [Moxifloxacin] | 99.69 ± 0.6
42 | CC(=O)CCCCn1c(=O)c2c(ncn2C)n(C)c1=O [Pentoxifylline] | 4.32 ± 0.75
